Results: PubChem BioAssay (Tox21)
Records with an inconclusive call do not appear. Active and inactive are the calls of the source. Unless noted, the call rests on the fitted dose curve.

Experiments:
[1] = qHTS assay for small molecule agonists of the p53 signaling pathway (AID 651631); further: nearly all actives have a fitted effect of over 15% in size
Outline: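 Agonist mode screen using a stably integrated beta-lactamase gene under p53 response elements in HCT-116 cells. Compound exposure lasts 16 h at 37 °C; fluorescence intensity is measured following 2 h FRET substrate loading.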

Aromatase (Homo sapiens) = Aromatase (Homo sapiens) (UniProt P11511); assay: qHTS assay to identify aromatase inhibitors (AID 743083; active means well fitted curve in the direction sought with a large enough effect in the repeat runs; an effect the other way counts as inactive or inconclusive; further: nearly all actives have a fitted effect of over 55% in size)
Sequence of Aromatase (Homo sapiens) (P11511 whole entry, looked up): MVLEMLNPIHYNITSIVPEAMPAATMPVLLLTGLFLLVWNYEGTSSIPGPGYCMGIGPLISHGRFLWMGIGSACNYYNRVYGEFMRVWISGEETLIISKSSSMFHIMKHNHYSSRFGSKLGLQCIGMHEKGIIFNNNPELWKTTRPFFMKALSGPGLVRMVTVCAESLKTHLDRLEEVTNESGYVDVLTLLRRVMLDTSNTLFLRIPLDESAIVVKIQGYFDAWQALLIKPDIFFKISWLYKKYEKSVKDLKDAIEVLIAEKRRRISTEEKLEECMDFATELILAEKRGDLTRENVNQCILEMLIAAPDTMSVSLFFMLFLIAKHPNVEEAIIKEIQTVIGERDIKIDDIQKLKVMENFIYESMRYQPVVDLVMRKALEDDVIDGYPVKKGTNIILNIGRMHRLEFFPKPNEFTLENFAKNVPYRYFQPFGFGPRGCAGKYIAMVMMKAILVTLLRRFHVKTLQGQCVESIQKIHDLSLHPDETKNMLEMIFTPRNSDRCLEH

[2] = target: Aryl hydrocarbon receptor (Homo sapiens) (UniProt P35869); assay: qHTS assay to identify small molecule that activate the aryl hydrocarbon receptor (AhR) signaling pathway (AID 743085; active means well fitted curve in the direction sought with a large enough effect in the repeat runs; an effect the other way counts as inactive or inconclusive;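 further: HG2L7.5c1 human HepG2 liver cells with stably integrated DRE-driven firefly reporter; nearly all actives have a fitted effect of over 15% in size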)
Sequence of Aryl hydrocarbon receptor (Homo sapiens) (P35869 whole entry, looked up): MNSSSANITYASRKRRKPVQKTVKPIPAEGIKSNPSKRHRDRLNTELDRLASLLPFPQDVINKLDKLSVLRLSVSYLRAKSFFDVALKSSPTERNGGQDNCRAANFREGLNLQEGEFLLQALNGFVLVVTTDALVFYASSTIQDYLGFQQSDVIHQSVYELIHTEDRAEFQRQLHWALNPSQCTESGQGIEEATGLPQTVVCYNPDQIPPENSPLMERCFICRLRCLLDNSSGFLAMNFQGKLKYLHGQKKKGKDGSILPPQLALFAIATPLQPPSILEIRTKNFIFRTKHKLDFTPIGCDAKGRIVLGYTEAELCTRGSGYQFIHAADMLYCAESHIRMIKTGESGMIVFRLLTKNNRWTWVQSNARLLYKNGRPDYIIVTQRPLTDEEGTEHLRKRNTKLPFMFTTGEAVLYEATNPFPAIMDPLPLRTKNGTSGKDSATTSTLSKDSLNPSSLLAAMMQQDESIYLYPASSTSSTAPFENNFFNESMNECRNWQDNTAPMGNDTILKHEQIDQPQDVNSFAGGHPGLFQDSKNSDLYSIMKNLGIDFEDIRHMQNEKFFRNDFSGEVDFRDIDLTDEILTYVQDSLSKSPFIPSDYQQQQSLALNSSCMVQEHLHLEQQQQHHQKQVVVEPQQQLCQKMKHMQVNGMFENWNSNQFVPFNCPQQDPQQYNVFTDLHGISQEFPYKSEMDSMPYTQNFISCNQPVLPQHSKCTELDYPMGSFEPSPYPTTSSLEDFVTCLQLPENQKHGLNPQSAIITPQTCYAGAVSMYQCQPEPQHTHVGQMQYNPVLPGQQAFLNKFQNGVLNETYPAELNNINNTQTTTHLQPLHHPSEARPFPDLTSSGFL
Outline: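 Compounds were tested in HepG2 hepatocellular carcinoma cells harbouring a stably integrated luciferase gene under control of 20 DREs. Increased reporter signal after 24 h treatment at 37C was taken as AhR activation.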

[3] = qHTS assay to identify small molecule agonists of H2AX (AID 1224845; active means well fitted activation curve with a large enough effect in the signal ratio in the repeat runs, not every such curve was filed as active; the % refers to the signal ratio)
Outline: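 Wild-type CHO-K1 cells plated overnight, then exposed 3 hr at 37C to compounds at 15 concentrations (0.76% DMSO). Lysed, then HTRF anti-pH2AX(S139)-cryptate/anti-H2AX-d2 detection after 24 hr at room temperature; emissions 665 and 620 nm.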

[4] = Caspase-3/7 induction in HepG2 cells by small molecules, qHTS assay (AID 1346978; active means well fitted curve in the direction sought with a large enough effect in the repeat runs; an effect the other way counts as inactive or inconclusive; further: nearly all actives have a fitted effect of over 15% in size)
Outline: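 Wild-type HepG2 cells (2,000/well) were settled 5 h at 37 C, 5% CO2, then exposed to compounds in DMSO for 17 h. Caspase-3/7 activity was read by luminescence 30 min after adding Caspase-Glo 3/7 reagent at room temperature.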

[5] = target: Acetylcholinesterase (Homo sapiens) (UniProt P22303); assay: Acetylcholinesterase (AChE) small molecule antagonists: colormetric cell-based qHTS assay (AID 1347395); further: nearly all actives have a fitted effect of over 30% in size
Sequence of Acetylcholinesterase (Homo sapiens) (P22303 whole entry, looked up): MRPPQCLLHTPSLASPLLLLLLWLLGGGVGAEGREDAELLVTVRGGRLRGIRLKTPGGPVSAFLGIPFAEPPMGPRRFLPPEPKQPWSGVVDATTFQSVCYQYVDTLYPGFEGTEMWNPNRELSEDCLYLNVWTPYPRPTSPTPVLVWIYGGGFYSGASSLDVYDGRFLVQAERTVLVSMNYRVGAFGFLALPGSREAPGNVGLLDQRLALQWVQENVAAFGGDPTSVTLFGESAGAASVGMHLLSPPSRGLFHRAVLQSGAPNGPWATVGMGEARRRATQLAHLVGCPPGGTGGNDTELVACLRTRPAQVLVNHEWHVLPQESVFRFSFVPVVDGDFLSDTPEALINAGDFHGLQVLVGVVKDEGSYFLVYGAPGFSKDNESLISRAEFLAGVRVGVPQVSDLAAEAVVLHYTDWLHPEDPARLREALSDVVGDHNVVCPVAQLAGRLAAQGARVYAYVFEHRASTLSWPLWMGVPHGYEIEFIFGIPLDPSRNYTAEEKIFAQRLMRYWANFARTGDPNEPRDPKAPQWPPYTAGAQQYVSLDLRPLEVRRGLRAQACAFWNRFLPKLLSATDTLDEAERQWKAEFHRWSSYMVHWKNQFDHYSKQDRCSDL
Outline: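 Cells (SH-SY5Y, 2,000 per well) are seeded and left overnight at 37 C. Compound is added for 30 min, then DTNB and acetylthiocholine for a further 90 min at 37 C before absorbance-based thiocholine detection.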

[6] = target: Acetylcholinesterase (Homo sapiens) (UniProt P22303); assay: Acetylcholinesterase (AChE) small molecule antagonists: enzyme-based qHTS assay (AID 1347397); settings: Potency: AChE enzyme activity inhibition; outcome: AChE enzyme activity inhibition; further: nearly all actives have a fitted effect of over 55% in size
Outline: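 Recombinant human AChE, dispensed at 50 mU/mL, was preincubated with Tox21 10K compounds or DMSO vehicle for 30 min at room temperature. DTNB plus acetylthiocholine was then added, and thiocholine was measured colorimetrically after a further 10 min.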

[7] = target: Acetylcholinesterase (Homo sapiens) (UniProt P22303); assay: Acetylcholinesterase (AChE) small molecule antagonists: fluorescence cell-based qHTS assay (AID 1347398); settings: Potency: AChE activity; outcome: AChE activity; further: nearly all actives have a fitted effect of over 50% in size
Outline: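 Human SH-SY5Y cells were plated overnight at 37 C, exposed to compound for 30 min at 37 C, 5% CO2, then given acetylthiocholine plus Thiolite Green for 40 min at room temperature; thiocholine fluorescence (Ex/Em 490/520 nm) reports endogenous AChE activity.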

[8] = target: Acetylcholinesterase (Homo sapiens) (UniProt P22303); assay: Acetylcholinesterase (AChE) small molecule antagonists: enzyme-based qHTS assay with human liver microsomes (AID 1347399); settings: Potency: qHTS inhibition; outcome: qHTS inhibition; further: nearly all actives have a fitted effect of over 60% in size
Outline: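 Recombinant human AChE (50 mU/mL in the enzyme mix) and human liver microsomes (0.25 mg/mL final) were preincubated with compound and NADPH (0.25 mg/mL final) for 30 min at 37 C. Acetylthiocholine/DTNB was then added; thiocholine was read colorimetrically after 10 min at room temperature.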

[9] = qHTS assay to identify small molecule agonists of the estrogen related receptor (ERR) signaling pathway from Tox21 library (AID 1224849); settings: ERR reporter cell line, ONE-Glo luciferase, 18 h; at 92.4 µM (top of the series) unless noted; further: nearly all actives have a fitted effect of over 15% in size
Outline: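 ERR reporter cell line (NTP) seeded, rested 6 h at 37 C/5% CO2, then pinned with Tox21 compounds in DMSO. After 18 h at 37 C, ONE-Glo luciferase luminescence was read following 30 min at room temperature.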
On the % scale 0 is the no-effect control and ±100 the full control effect.

Cc1cc([N+](=O)[O-])ccc1N
inactive: Potency [1] | Potency (Aromatase (Homo sapiens)) | Potency [2] | Potency [3] | Potency [4] | Potency [5] | Potency [6] | Potency [7] | Potency [8]

Cc1ccc([N+](=O)[O-])c(C)c1
inactive: Potency (Aromatase (Homo sapiens)) | activity change, positive = activation [9] -82.5% | Potency [5] | Potency [6] | Potency [7] | Potency [8]
